Compound activity from PubChem.
Compounds with a hit are over-represented: about 19% of the library has one in this group of screens.
DT40 TDP1 no CPT = qHTS for Inhibitors of human tyrosyl-DNA phosphodiesterase 1 (TDP1): qHTS in cells in absence of CPT | AID 686978, 2013 | Potency, µM (titrated, usually from 46.2 µM), without a hit: top-dose activity change, negative = growth inhibition, usual class: inhibitors | DT40 Tdp1-/- hTDP1 cells, no CPT, ATP luminescence, 48 h | 420,000 compounds, 15% hits; also: potency is read from the fitted curve at half-maximal effect; nearly all actives have a fitted effect of over 55% in size
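Growth kinetics read by CellTiter-Glo luminescence after ≥48 hr at 37 °C. Cells: DT40 Tdp1-/- stably carrying human TDP1, 400 per well, compound exposure in the absence of CPT (DMSO vehicle).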
IL1B secr inh = blocks inflammasome-driven IL-1 beta release | THP-1 LPS/ATP IL-1B secretion, AlphaLISA, 16 h; stronger effect = lower value | activity change, % at 57.5 µM | 360,000 compounds, 4.7% hits; in the data active = activity change below about -50%; inconclusive = mostly about -30% to -49%
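Secreted IL-1B measured by AlphaLISA bead assay after 16 h compound exposure of THP-1 cells; compounds (final up to 57.5 uM) added 1 h before LPS (250 ng/mL) and ATP (1.25 mM) stimulation; lower signal means less secretion.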
ELG1 repair inh = blocks ELG1-dependent DNA repair in HEK293T cells. HEK293T ELG1-luciferase reporter, luminescence, 16 h; DNA damage induced by 5-fluorouridine. 330,000 compounds, 2.3% hits. Potency, µM (titrated, usually from 46.1 µM), without a hit: at the top dose activity change, negative = inhibition, usual class: inhibitors; also: potency is read from the fitted curve at half-maximal effect; nearly all actives have a fitted effect of over 55% in size
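HEK293T cells expressing luciferase-tagged ELG1 (2,000/well) received 5-Fluorouridine plus compound or DMSO for 16 hr at 37 °C. Luciferase was read by ONE-Glo luminescence after 30 min at room temperature.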
HT1080 IDH1KD tx = HT-1080 IDH1 knockdown cell toxicity (counter line) | HT-1080 IDH1 knockdown viability, ATP luminescence, 48 h | Potency, µM (highest dose often 46.1 µM), for the others: top-dose activity, negative = toxicity, most hits filed as cytotoxic | AID 686971 | 360,000 compounds, 2% hits;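 also: potency is read from the fitted curve at half-maximal effect; 0% = DMSO wells and -100% = cell-free medium wells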
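Knockdown cells (IDH1KD HT-1080) received compounds 2 h after plating at 750 cells/well and were kept 48 h at 37 °C in 5% FBS RPMI. A CellTiter-Glo luminescence read gave % activity for curve fitting.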
HT1080-NT tox = kills 2HG-producing HT-1080-NT fibrosarcoma cells; AID 686970; Potency, µM (titrated, usually from 46.1 µM), for inactives: at the highest dose activity, negative = less viability, hits mostly cytotoxic; HT-1080-NT fibrosarcoma viability, CellTiter-Glo ATP luminescence, 48 h; 360,000 compounds, 1.6% hits;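 also: NT is the 2HG producing partner of a matched IDH1 knockdown line; potency is read from the fitted curve at half-maximal effect; 0% = DMSO-treated cells and -100% = media-only wells without cells; nearly all actives have a fitted effect of over 55% in size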
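Fibrosarcoma NT cells, 750 per well in 5% FBS RPMI, were exposed to compound for 48 hours. Viability: CellTiter-Glo luminescence.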
DT40 TDP1 CPT = growth inhibition of DT40 Tdp1-/-;hTDP1 cells with camptothecin (screen for TDP1 inhibitors). chicken DT40 Tdp1-/-;hTDP1 cells + 20 nM CPT, ATP luminescence, 48 h. Potency, µM (doses to about 46.2 µM), without a hit: at the highest dose activity change, negative = growth inhibition, usual class: inhibitors. 420,000 compounds, 12% hits. AID 686979; also: potency is read from the fitted curve at half-maximal effect; nearly all actives have a fitted effect of over 55% in size
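Chicken DT40 Tdp1-/- cells complemented with human TDP1, 400 cells/well, exposed to compounds plus 20 nM camptothecin for at least 48 h at 37 C; viability read as ATP content by CellTiter-Glo luminescence.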
The depositor's hits bear a star; [ ] = dose if it differs, or a comment. Unless noted, calls follow the shape of the dose curve; as a rule, active = well fitted curve in the direction sought with a large enough effect; inconclusive = small, poorly fitted or top-dose-only effect, or another doubt; inactive = no such curve, though single readings can be large; an effect the other way counts as inactive or inconclusive. Unless noted, % is scaled to controls: 0 for no effect and ±100 for the full control effect.

O=[N+]([O-])c1ccc(S(=O)(=O)Nc2nnc(C(F)(F)F)s2)cc1 was read as DT40 TDP1 no CPT 10.4%, IL1B secr inh 4.8, ELG1 repair inh -9.4%, HT1080 IDH1KD tx -5.8%, HT1080-NT tox -1.2% and DT40 TDP1 CPT -11.3%.
Screening Cc1csc(=O)n1CC(=O)OCC(=O)Nc1ccc(F)c(F)c1 returned DT40 TDP1 no CPT -3.5%, IL1B secr inh -10.5, ELG1 repair inh 7.6%, HT1080 IDH1KD tx 0.6%, HT1080-NT tox -1.5% and DT40 TDP1 CPT -15.5%.
CCOc1ccc(NC(=O)c2cn(C)c(=O)c3cc(OC)c(OC)cc23)cc1 was read as DT40 TDP1 no CPT 7.4% and DT40 TDP1 CPT -0.5%.
Screening Cc1cnc(SCc2ccccn2)nc1C1CCCN(C(=O)c2ccc3c(c2)OCCO3)C1 (stereo not drawn) returned DT40 TDP1 no CPT -7.2% and DT40 TDP1 CPT 17.0%[9.04 µM].
`CCOc1ccccc1NC(=O)c1nnn(CC(=O)Nc2ccc(OC)c(OC)c2)c1N` gave DT40 TDP1 no CPT 3.3% and DT40 TDP1 CPT -6.5%.
O=C(c1csnn1)N1CCC2(CC1)CN(c1ccccc1)C2 was read as DT40 TDP1 no CPT inconclusive and DT40 TDP1 CPT 16.4µM*.
For O=C(c1ccc2c(c1)N(Cc1cccc(Cl)c1)C(=O)c1ccccc1S2=O)N1CCN(c2cccc(C(F)(F)F)c2)CC1 (stereo not drawn) the results were DT40 TDP1 no CPT 10.3µM* and DT40 TDP1 CPT 16.4µM*.
CN1CCN(C2=C(NS(=O)(=O)c3cccs3)C(=O)c3ccccc3C2=O)CC1 was read as DT40 TDP1 no CPT 20.6µM*, IL1B secr inh 68.7, ELG1 repair inh -27.6%, HT1080 IDH1KD tx inconclusive, HT1080-NT tox inconclusive and DT40 TDP1 CPT 16.4µM*.
`Cc1[nH]c2ccccc2c1SCC(=O)O` gave DT40 TDP1 no CPT -15.4%, IL1B secr inh 33.7, ELG1 repair inh -13.5%, HT1080 IDH1KD tx 4.7%, HT1080-NT tox 7.5% and DT40 TDP1 CPT -5.6%.
`CCOCCCNC(=O)C(c1ccc(C)cc1)N(Cc1ccc2c(c1)OCO2)C(=O)c1ccccc1O` (stereo not drawn) gave DT40 TDP1 no CPT 16.4µM* and DT40 TDP1 CPT 23.1µM*.
CCOC(=O)C1=C(O)c2ccccc2C(=O)/C1=C\c1ccc(C)cc1 was read as DT40 TDP1 no CPT 5.8µM*, IL1B secr inh 0.0, ELG1 repair inh inconclusive, HT1080 IDH1KD tx 18.4µM*, HT1080-NT tox inconclusive and DT40 TDP1 CPT 5.8µM*.
Cc1noc(/C=C/c2nn(C)cc2Cl)c1[N+](=O)[O-] was read as DT40 TDP1 no CPT 11.6µM*, IL1B secr inh -78.3*, ELG1 repair inh inconclusive, HT1080 IDH1KD tx inconclusive, HT1080-NT tox -27.7% and DT40 TDP1 CPT 20.6µM*.
For COc1ccc(C(C#N)N2CCC(c3ccccc3)=N2)cc1OC (stereo not drawn) the results were DT40 TDP1 no CPT -29.2%, IL1B secr inh -51.1*, ELG1 repair inh 14.1%, HT1080 IDH1KD tx 18.2%, HT1080-NT tox 19.7% and DT40 TDP1 CPT -17.6%.
CC(Nc1ccc(Br)cc1)C(=O)NC(=O)NC1CCCCC1 (stereo not drawn) was read as DT40 TDP1 no CPT inconclusive, IL1B secr inh 5.5, HT1080 IDH1KD tx -22.3%, HT1080-NT tox inconclusive and DT40 TDP1 CPT inconclusive.
Screening COc1ccc(CNc2ccc([N+](=O)[O-])cc2C)cc1 returned DT40 TDP1 no CPT -28.3%, IL1B secr inh -7.9, ELG1 repair inh 20.8%, HT1080 IDH1KD tx -5.4%, HT1080-NT tox 0.8% and DT40 TDP1 CPT inconclusive.
Cc1[nH]c2ccc(C(=O)OCCN(C)C)cc2c1C was read as DT40 TDP1 no CPT -21.8%, IL1B secr inh -2.6, ELG1 repair inh inconclusive, HT1080 IDH1KD tx -2.6%[9.24 µM], HT1080-NT tox 9.6% and DT40 TDP1 CPT -3.7%.
CCOc1ccc(-c2nnc(SCC(=O)Nc3cccc(OC)c3)nc2-c2ccc(OCC)cc2)cc1 was read as DT40 TDP1 no CPT -7.1% and DT40 TDP1 CPT -13.3%.
CC(C)N1CCC(C)(C(=O)Nc2cccc(Oc3ccccc3)c2)C1 (stereo not drawn) was read as DT40 TDP1 no CPT inconclusive, IL1B secr inh 4.8, HT1080 IDH1KD tx -14.1%, HT1080-NT tox inconclusive and DT40 TDP1 CPT inconclusive.
`COc1cc(CN2CCC(C(=O)NC(c3ccc(F)cc3)c3ncccc3C)CC2)cc(OC)c1` (stereo not drawn) gave DT40 TDP1 no CPT inconclusive, IL1B secr inh -21.5, HT1080 IDH1KD tx -25.2%, HT1080-NT tox -17.8% and DT40 TDP1 CPT 23.1µM*.
Screening Cc1cc(=S)c2ccccc2[nH]1 returned DT40 TDP1 no CPT -14.8%, IL1B secr inh -85.8*, ELG1 repair inh -16.3%, HT1080 IDH1KD tx -21.1%, HT1080-NT tox inconclusive and DT40 TDP1 CPT inconclusive.
COc1ccc(CNC(=O)c2ccc3nc(CCc4ccccc4)oc3c2)c(OC)c1 was read as DT40 TDP1 no CPT inconclusive and DT40 TDP1 CPT -19.4%.
`CN(C)c1ccc(-c2nc(-c3cc4cc(Cl)ccc4oc3=O)cs2)cc1` gave DT40 TDP1 no CPT -15.2% and DT40 TDP1 CPT 9.4%.
Oc1ccc(-c2nc3ccccn3c2NCc2ccco2)cc1 was read as DT40 TDP1 no CPT inconclusive, IL1B secr inh -0.6, ELG1 repair inh inconclusive, HT1080 IDH1KD tx -1.5%, HT1080-NT tox -10.2% and DT40 TDP1 CPT 4.9%.
`O=C(COc1nsnc1N1CCOCC1)Nc1ccc([N+](=O)[O-])cc1` gave DT40 TDP1 no CPT 23.1µM*, IL1B secr inh -12.9, ELG1 repair inh -22.8%, HT1080 IDH1KD tx 10.8%, HT1080-NT tox 26.7% and DT40 TDP1 CPT 29.1µM*.
COc1ccc(OC)c(NC(=O)CSc2ccc(-c3ccco3)nn2)c1 was read as DT40 TDP1 no CPT inconclusive, IL1B secr inh 55.1, ELG1 repair inh -6.0%, HT1080 IDH1KD tx -5.8%, HT1080-NT tox -16.4% and DT40 TDP1 CPT inconclusive.
CN1CCN(CCCNc2nc3ccccc3c3nc(-c4ccccc4)nn23)CC1 was read as DT40 TDP1 no CPT 13µM*, IL1B secr inh -7.4, HT1080 IDH1KD tx 24.5%, HT1080-NT tox 11.0% and DT40 TDP1 CPT inconclusive.
